Read-out in experiment [1]: Monocyte Chemoattractant Protein-1 (MCP1), CCL2 (gene 6347)
Description: BSK_LPS_MCP1: BioMAP Diversity Plus: LPS Assay for Monocyte Chemoattractant Protein-1 (MCP1) Biomarker Activity (AID 2283081). The conditions noted are these: primary human HUVEC with PBMC; actives raise or lower the signal. The procedure, abridged:
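Values derive from bidirectional fitting against DMSO of ELISA-measured MCP-1 in a human primary endothelial and mononuclear cell co-culture, 24 h after chemical addition under LPS activation.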

Experiment [2] is described as follows: BSK_LPS_PGE2: BioMAP Diversity Plus: LPS Assay for Prostaglandin E2 (PGE2) Biomarker Activity (AID 2283082). The conditions noted are these: primary human HUVEC with PBMC; actives raise or lower the signal. A digest of the protocol: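 Primary human endothelial cells and blood mononuclear cells, co-cultured with LPS, receive test chemical; PGE2 ELISA follows at 24 h, with SRB-stained parallel cultures flagging cytotoxicity.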

Read-out in experiment [3]: Macrophage colony-stimulating factor (MCSF), CSF1 (gene 1435)
Description: BSK_LPS_MCSF: BioMAP Diversity Plus: LPS Assay for Macrophage colony-stimulating factor (MCSF) Biomarker Activity (AID 2283083). The conditions noted are these: primary human HUVEC with PBMC; actives raise or lower the signal. The procedure, abridged:
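Bidirectional fit versus DMSO of ELISA-measured M-CSF in co-cultured human umbilical vein endothelial cells and PBMC, sampled 24 h after dosing.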

Read-out in experiment [4]: Tissue Factor, F3 (gene 2152)
Description: BSK_LPS_TissueFactor: BioMAP Diversity Plus: LPS Assay for Tissue Factor Biomarker Activity (AID 2283084). The conditions noted are these: primary human HUVEC with PBMC; actives raise or lower the signal. A digest of the protocol: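 Read-out: CD142 ELISA, 24 h. System: LPS-driven human endothelial/PBMC co-culture. Analysis: up- or down-signal fitted against DMSO.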

Read-out in experiment [5]: Tumor necrosis factor (Homo sapiens) (UniProt P01375)
Put plainly: BSK_LPS_TNFa: BioMAP Diversity Plus: LPS Assay for Tumour Necrosis Factor alpha (TNFa) Biomarker Activity (AID 2283085).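 For AC50: TNFa protein level quantified by ELISA in the co-culture.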 The conditions noted are these: primary human HUVEC with PBMC; actives raise or lower the signal. The procedure, abridged:
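ELISA-based TNFa endpoint in a human endothelial–PBMC co-culture sampled 24 h post-exposure. Curves were fitted in both directions using DMSO as baseline of activity.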

Read-out in experiment [6]: Vascular cell adhesion molecule 1 (VCAM1), VCAM1 (gene 7412)
Description: BSK_LPS_VCAM1: BioMAP Diversity Plus: LPS Assay for Vascular cell adhesion molecule 1 (VCAM1) Biomarker Activity (AID 2283086). The conditions noted are these: primary human HUVEC with PBMC; actives raise or lower the signal. A digest of the protocol: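 Measured by ELISA: VCAM-1 in LPS-activated HUVEC/PBMC co-cultures 24 h after treatment. Values reflect bidirectional fitting with DMSO as baseline.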

Read-out in experiment [7]: CD38, CD38 (gene 952)
Put plainly: BSK_SAg_CD38: BioMAP Diversity Plus: SAg Assay for CD38 Biomarker Activity (AID 2283087). The conditions noted are these: primary human HUVEC with PBMC; actives raise or lower the signal. A digest of the protocol: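 Measures CD38 on a human endothelial/PBMC co-culture driven by SEB and TSST-1, 24 h after compound exposure, using ELISA with fluorescence detection; DMSO defines baseline for bidirectional curve fitting.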

Read-out in experiment [8]: CD40, CD40 (gene 958)
Put plainly: BSK_SAg_CD40: BioMAP Diversity Plus: SAg Assay for CD40 Biomarker Activity (AID 2283088). The conditions noted are these: primary human HUVEC with PBMC; actives raise or lower the signal. The procedure, abridged: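 Endpoint derived by fitting increases or decreases versus DMSO controls. CD40 is detected by fluorescence ELISA in a human vascular co-culture of endothelium and PBMC at 24 h.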

Read-out in experiment [9]: CD69, CD69 (gene 969)
Description: BSK_SAg_CD69: BioMAP Diversity Plus: SAg Assay for CD69 Biomarker Activity (AID 2283089).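 For AC50: cell surface CD69 protein quantified by ELISA with fluorescence detection.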 The conditions noted are these: primary human HUVEC with PBMC; actives raise or lower the signal. A digest of the protocol:
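Values derive from bidirectional fitting relative to DMSO vehicle. Cells: umbilical vein endothelium plus peripheral blood mononuclear cells, treated 24 h before fluorescent ELISA for CD69.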

Read-out in experiment [10]: Monocyte Chemoattractant Protein-1 (MCP1), CCL2 (gene 6347)
Description: BSK_SAg_MCP1: BioMAP Diversity Plus: SAg Assay for Monocyte Chemoattractant Protein-1 (MCP1) Biomarker Activity (AID 2283090). The conditions noted are these: primary human HUVEC with PBMC; actives raise or lower the signal. A digest of the protocol:
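Values derive from bidirectional fitting of ELISA-measured MCP1 against DMSO controls. Readings were taken 24 h after dosing human vascular endothelial cells co-cultured with peripheral blood mononuclear cells under superantigen stimulation.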

Read-out in experiment [11]: E-selectin (Homo sapiens) (UniProt P16581)
Description: BSK_SAg_Eselectin: BioMAP Diversity Plus: SAg Assay for Eselectin Biomarker Activity (AID 2283091). The conditions noted are these: primary human HUVEC with PBMC; actives raise or lower the signal. A digest of the protocol: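 Endpoint values derive from bidirectional fitting relative to DMSO, using ELISA-measured E-selectin in a human vascular co-culture (umbilical vein endothelium plus PBMC) sampled 24 h after dosing.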

Read-out in experiment [12]: Monokine induced gamma interferon (MIG), CXCL9 (gene 4283)
Description: BSK_SAg_MIG: BioMAP Diversity Plus: SAg Assay for Monokine induced gamma interferon (MIG) Biomarker Activity (AID 2283092). The conditions noted are these: primary human HUVEC with PBMC; actives raise or lower the signal. The procedure, abridged: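 Values reflect bidirectional fitting of ELISA-measured MIG against DMSO vehicle, taken 24 h after dosing of a co-culture of human umbilical vein endothelial cells and peripheral blood mononuclear cells.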

Experiment [13] in a line: BSK_SAg_PBMCCytotoxicity: PBMC Cytotoxicity Assessment in the BioMAP Diversity Plus: SAg Assay (AID 2283093).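 For AC50: PBMC superantigen activated with SEB plus TSST-1 one hour after compound addition.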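 Note: PBMC viability measured as Alamar Blue reduction fluorescence at 546/580 nm; fitted both ways against DMSO so a hit may be loss or gain of signal.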 The conditions noted are these: primary human HUVEC with PBMC. A digest of the protocol: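 Alamar Blue reduction (6 h, 546/580 nm) reports PBMC cytotoxicity after 90 h superantigen activation (SEB, TSST-1; 20 ng/mL final each) with 1 h compound pre-treatment. Gain or loss of signal fitted versus DMSO.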

Experiment [14] can be described thus: BSK_SAg_Proliferation: Cell Proliferation Assessment in the BioMAP Diversity Plus: SAg Assay (AID 2283095).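 Note: relative cell number as total protein by SRB absorbance in sub-confluent culture.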 The conditions noted are these: primary human HUVEC with PBMC. The procedure, abridged: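 A human primary co-culture of umbilical vein endothelium and blood mononuclear cells receives compound; relative cell number is quantified at 96 h by SRB staining and 560 nm absorbance, with DMSO-referenced bidirectional curve fitting.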

The nature of experiment [15]: BSK_SAg_SRB: Viability Assessment in the BioMAP Diversity Plus: SAg Assay (AID 2283096).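 Note: cells read one day after compound addition; hits may be either gain or loss of signal compared with DMSO.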 The conditions noted are these: primary human HUVEC with PBMC. A digest of the protocol:
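This overt-cytotoxicity endpoint quantifies protein in human endothelial/PBMC co-cultures at 24 h using SRB absorbance (560 nm) after trichloroacetic acid fixation. Values reflect signal change from the DMSO negative control, fitted bidirectionally.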

Read-out in experiment [16]: Interleukin-8 (IL8), CXCL8 (gene 3576)
Put plainly: BSK_SAg_IL8: BioMAP Diversity Plus: SAg Assay for Interleukin-8 (IL8) Biomarker Activity (AID 2283094). The conditions noted are these: primary human HUVEC with PBMC; actives raise or lower the signal. A digest of the protocol: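 Primary human endothelial cells with PBMC, exposed 24 h; IL-8 determined by ELISA, analysed bidirectionally relative to DMSO.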

For experiment [17], the target named is human CYP1A2, CYP1A2 (gene 1544) (UniProt P05177). Description: NVS_ADME_hCYP1A2: NovaScreen (NVS) CYP450-related Enzyme Activity (ADME) Assay for human CYP1A2 (AID 2283102; active = hit-call score of the fitted dose curve at least 0.9, where 1 is the maximum;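 note: fluorescence from turnover of a fluorogenic substrate by recombinant insect-cell CYP1A2; potency for inhibition since loss of fluorescence marks reduced CYP1A2 activity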). The procedure, abridged: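 Inhibition scored as decrease in fluorescent product versus acetonitrile negative control. Enzyme: insect-cell recombinant human CYP1A2, substrate-specific, cell-free. Reading at 0.5 h; 10 uM duplicate initial screen with positive and negative controls on every plate.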

Activity calls are given as the source filed them. Rule for the calls, unless noted: active = hit-call score of the fitted dose curve at least 0.9, where 1 is the maximum; inactive = score below 0.9.

E-selectin (Homo sapiens), sequence (P16581 whole entry, looked up): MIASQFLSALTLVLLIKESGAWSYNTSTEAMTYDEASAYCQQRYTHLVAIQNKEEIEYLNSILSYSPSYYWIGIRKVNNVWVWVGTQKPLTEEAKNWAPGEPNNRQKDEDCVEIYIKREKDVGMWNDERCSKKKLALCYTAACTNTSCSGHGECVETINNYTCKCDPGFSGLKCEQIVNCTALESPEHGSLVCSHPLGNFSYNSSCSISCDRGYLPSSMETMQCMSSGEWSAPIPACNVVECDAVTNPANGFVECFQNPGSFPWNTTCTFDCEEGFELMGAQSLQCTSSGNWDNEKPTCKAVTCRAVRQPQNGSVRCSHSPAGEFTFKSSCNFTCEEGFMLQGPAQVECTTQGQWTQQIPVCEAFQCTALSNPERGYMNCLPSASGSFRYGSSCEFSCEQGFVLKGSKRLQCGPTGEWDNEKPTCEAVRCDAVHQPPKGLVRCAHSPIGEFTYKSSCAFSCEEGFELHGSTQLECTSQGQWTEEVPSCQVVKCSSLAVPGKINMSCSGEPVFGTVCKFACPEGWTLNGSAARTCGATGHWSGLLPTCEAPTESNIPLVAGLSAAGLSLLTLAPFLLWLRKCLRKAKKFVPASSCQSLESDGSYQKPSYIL
Tumor necrosis factor (Homo sapiens), sequence (P01375 whole entry, looked up): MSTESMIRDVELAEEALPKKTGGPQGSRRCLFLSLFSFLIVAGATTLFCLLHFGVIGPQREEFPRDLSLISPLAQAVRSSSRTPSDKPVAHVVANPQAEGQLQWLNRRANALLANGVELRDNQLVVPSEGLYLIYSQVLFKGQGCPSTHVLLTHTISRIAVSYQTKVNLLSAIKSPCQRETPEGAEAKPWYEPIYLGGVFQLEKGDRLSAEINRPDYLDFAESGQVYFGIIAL
human CYP1A2, CYP1A2 (gene 1544), sequence (P05177 whole entry, looked up): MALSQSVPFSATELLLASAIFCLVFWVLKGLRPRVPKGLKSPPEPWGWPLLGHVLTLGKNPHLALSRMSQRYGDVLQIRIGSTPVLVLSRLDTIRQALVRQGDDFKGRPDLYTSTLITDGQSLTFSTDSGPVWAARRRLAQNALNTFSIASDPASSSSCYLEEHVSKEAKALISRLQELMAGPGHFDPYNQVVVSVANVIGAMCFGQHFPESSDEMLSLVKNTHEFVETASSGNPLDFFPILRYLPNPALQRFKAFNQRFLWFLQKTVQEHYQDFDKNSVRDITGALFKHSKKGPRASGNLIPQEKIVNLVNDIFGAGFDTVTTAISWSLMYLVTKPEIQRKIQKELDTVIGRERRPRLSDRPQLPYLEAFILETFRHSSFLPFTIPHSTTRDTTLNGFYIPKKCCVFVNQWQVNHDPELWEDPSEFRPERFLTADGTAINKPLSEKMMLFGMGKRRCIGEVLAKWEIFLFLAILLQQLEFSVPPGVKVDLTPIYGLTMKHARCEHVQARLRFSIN

`CC(C=O)Cc1ccc2c(c1)OCO2` (stereo not drawn): the result in experiment [1], in experiment [2], in [3], in experiment [4], in experiment [5] and in experiment [6] was inactive. Besides, the outcome in experiment [7], in [8], in experiment [9], in experiment [10], in experiment [11] and in experiment [12] was inactive. Besides, the result in [13], in experiment [14] and in [15] was inactive.
With `C=CC(Cl)CCl` (stereo not drawn), the result in [1], in [2], in [3], in experiment [4], in [5] and in experiment [6] was inactive. Besides, the result in experiment [7], in [9], in experiment [10], in [11], in experiment [12] and in experiment [13] was inactive. In addition, the outcome in experiment [16] and in [14] was inactive. The AC50 in experiment [8] is 0.478 µM (active).
For the compound `C#CCOC(=O)/C=C(C)/C=C/CC(C)CCCC(C)C` (stereo not drawn), the result in experiment [1], in [2], in [3], in experiment [4], in [5] and in experiment [6] was inactive. Further, the outcome in experiment [7], in experiment [8], in experiment [10], in experiment [11], in [12] and in experiment [13] was inactive. For the same compound, the outcome in experiment [14] and in experiment [15] was inactive. In experiment [9], the AC50 was 20 µM (active).
`CN(C)C(=S)S`: the result in [1], in experiment [2], in experiment [3], in experiment [4], in experiment [5] and in [6] was inactive. Moreover, the outcome in [7], in experiment [8], in experiment [9], in experiment [10], in [11] and in experiment [12] was inactive. The AC50 is 0.148 µM (active) in experiment [13], 0.488 µM (active) in experiment [14] and 5.64 µM (active) in experiment [17].
`Cc1cccc(OP(=O)(Oc2cccc(C)c2)Oc2cccc(C)c2)c1`: the outcome in [1], in [2], in experiment [3], in [4], in experiment [6] and in experiment [7] was inactive. Further, the outcome in [8], in [9], in experiment [10], in experiment [11], in experiment [12] and in experiment [13] was inactive. In [14], the result was inactive. The concentration at half-maximal activity (AC50) in experiment [5] was 32.3 µM (active).
For the compound `CCCCCCCCCCCCN(C)C`, the result in experiment [1], in experiment [2], in [3], in experiment [4], in experiment [5] and in experiment [6] was inactive. The result in [7], in experiment [8], in experiment [9], in experiment [10], in [11] and in experiment [12] was inactive. Further, the outcome in experiment [13], in [16] and in experiment [14] was inactive.
For the compound `CCCCOC(=O)COC(=O)c1ccccc1C(=O)OCCCC`, the result in experiment [1], in experiment [2], in [3], in [4], in experiment [5] and in [6] was inactive. Besides, the outcome in experiment [7], in experiment [8], in [9], in [10], in [11] and in experiment [12] was inactive. Moreover, the outcome in experiment [13] and in [14] was inactive.

The AC50 is the midpoint of the concentration-response curve, whichever way the signal moves.

These data come from PubChem BioAssay (EPA / NIEHS).
